This is a sample that favours compounds with a hit; in the whole collection about 0.56% have one here.
EPAC1 antag – antagonists of human EPAC1. 360,000 compounds, 0.14% hits. EPAC1 GEF assay, Rap1b-BODIPY-GDP exchange fluorescence. AID 720709. Potency, µM (doses to about 115 µM), actives largely listed as inhibitors; also: nearly all actives have a fitted effect of over 50% in size
LDHA inh – LDHA (human) enzyme inhibition; P00338; purified LDHA, NADH/diaphorase-resazurin fluorescence; stronger effect = lower value; 480,000 compounds, 0.15% hits; activity change, % (values are at about 110 or 230 µM); in the data active = activity change below about -30%; inconclusive = mostly about -25% to -30%
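Human LDH5 at 2 nM final in Tris HCl pH 7.4 with 0.06 mM NADH and 0.2 mM pyruvate, reacted 5 minutes at room temperature. Remaining NADH coupled via diaphorase/resazurin; resorufin fluorescence read at 0 and 20 minutes, normalized to enzyme-free and DMSO wells.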
USP1 inh – blocks the human USP1/UAF1 deubiquitinase complex; O94782; recombinant USP1/UAF1, Ub-Rhodamine cleavage fluorescence; Potency, µM (titrated, usually from 57.1 µM), actives largely listed as inhibitors; 390,000 compounds, 0.23% hits; also: nearly all actives have a fitted effect of over 60% in size
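In this screen, compounds sit with the deubiquitinase complex (1nM) for 15 min at room temperature before Ub-Rho is added at 150nM final. Fluorescence rise is then followed for 6 reads every 60 seconds.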
EPAC2 ag – activates human EPAC2 exchange factor. Q8WZA2. EPAC2 activation, biochemical qHTS; response scale: 100% = 6.5 mM cAMP response. Potency, µM (titrated, usually from 154 µM), hits mostly activators. 360,000 compounds, 0.079% hits. AID 720711; also: nearly all actives have a fitted effect of over 50% in size
Target sequence (Q8WZA2 whole entry, looked up): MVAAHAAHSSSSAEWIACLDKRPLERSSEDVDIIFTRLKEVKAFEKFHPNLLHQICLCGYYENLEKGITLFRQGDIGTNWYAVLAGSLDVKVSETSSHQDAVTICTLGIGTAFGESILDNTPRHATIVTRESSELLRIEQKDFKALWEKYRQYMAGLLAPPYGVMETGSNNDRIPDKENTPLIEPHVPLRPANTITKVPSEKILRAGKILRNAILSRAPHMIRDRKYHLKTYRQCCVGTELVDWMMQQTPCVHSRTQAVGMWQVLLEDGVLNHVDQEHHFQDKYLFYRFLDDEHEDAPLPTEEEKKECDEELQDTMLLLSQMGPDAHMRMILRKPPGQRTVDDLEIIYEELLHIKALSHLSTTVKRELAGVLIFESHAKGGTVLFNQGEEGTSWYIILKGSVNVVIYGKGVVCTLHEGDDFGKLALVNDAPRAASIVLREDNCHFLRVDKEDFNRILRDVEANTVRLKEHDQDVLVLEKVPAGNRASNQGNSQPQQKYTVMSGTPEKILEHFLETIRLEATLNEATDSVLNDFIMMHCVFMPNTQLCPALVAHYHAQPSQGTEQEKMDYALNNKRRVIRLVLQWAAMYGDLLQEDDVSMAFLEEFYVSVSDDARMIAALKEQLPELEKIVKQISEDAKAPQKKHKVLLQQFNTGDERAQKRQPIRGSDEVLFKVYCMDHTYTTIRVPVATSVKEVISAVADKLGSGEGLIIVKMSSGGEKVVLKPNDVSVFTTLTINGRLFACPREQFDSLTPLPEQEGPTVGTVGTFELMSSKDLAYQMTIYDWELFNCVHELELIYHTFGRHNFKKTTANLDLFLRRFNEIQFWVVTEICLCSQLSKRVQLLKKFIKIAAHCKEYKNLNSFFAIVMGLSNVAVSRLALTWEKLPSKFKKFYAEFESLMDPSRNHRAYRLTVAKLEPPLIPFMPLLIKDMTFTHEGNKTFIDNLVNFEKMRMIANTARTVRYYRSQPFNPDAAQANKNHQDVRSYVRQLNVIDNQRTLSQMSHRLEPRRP
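Nucleotide exchange monitored as fluorescence drop when BODIPY-GDP leaves Rap1B. Reaction: 100 nM EPAC2, 250 nM RAP1B-BODIPY-GDP, 50 uM GDP, room temperature, kinetic read over 30 min. Activity expressed relative to 6.5 mM cAMP.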
EPAC1 ag – agonists of human EPAC1. O95398. EPAC1 agonist qHTS, biochemical assay; response scale: 100% = response to 6.5 mM cAMP. Potency, µM (doses to about 154 µM), actives largely listed as activators. 360,000 compounds, 0.073% hits; also: nearly all actives have a fitted effect of over 60% in size
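Normalized to 6.5 mM cAMP, activity reflects EPAC1-catalysed release of BODIPY-GDP from Rap1B, followed kinetically over 30 min at 480 nm excitation, 540 nm emission. Reaction contained 100 nM EPAC1, 250 nM Rap1B-BODIPY-GDP, 50 uM GDP.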
EPAC2 antagonist – antagonists of human EPAC2. Q8WZA2. Potency, µM (highest dose often 114 µM), hits mostly inhibitors. 360,000 compounds, 0.18% hits. EPAC2 GEF exchange of Rap1B-BODIPY-GDP, fluorescence; also: nearly all actives have a fitted effect of over 45% in size
Large screens that a line does not name were inactive. Unless noted, calls follow the shape of the dose curve; as a rule, active = well fitted curve in the direction sought with a large enough effect; inconclusive = small, poorly fitted or top-dose-only effect, or another doubt; inactive = no such curve, though single readings can be large; an effect the other way counts as inactive or inconclusive.

Clc1ccc(-c2noc(CSc3nncc4ccccc34)n2)cc1	none (no result: EPAC1 antag, USP1 inh, EPAC2 ag, EPAC1 ag, EPAC2 antagonist)
O=C(N/N=C/c1c(O)ccc2ccccc12)c1cccnc1	EPAC1 antag inconclusive
O=C(N/N=C\c1c(O)ccc2ccccc12)c1cncc(Br)c1	USP1 inh 31.6µM, EPAC2 ag inconclusive, EPAC1 ag inconclusive
CCN(CC)c1ccc2cc(C(N)=O)c(=O)oc2c1	USP1 inh inconclusive
CCN(C(=O)Cc1nc(-c2cccs2)oc1C)c1ccccc1	none (no result: EPAC1 antag, USP1 inh, EPAC2 ag, EPAC1 ag, EPAC2 antagonist)
O=C1NC(=Nc2ccccc2Cl)S/C1=C\c1cccc([N+](=O)[O-])c1	none
CCN(CC)c1ccc(/C=C/C(=O)C2C(=O)C=C(C)OC2=O)cc1 (stereo unspecified)	USP1 inh 4.47µM
O=C1NC(=S)S/C1=C\c1cc(Cl)cc(Cl)c1O	EPAC1 antag 39.8µM, USP1 inh inconclusive, EPAC2 antagonist 56.2µM
C=CCNC(=O)C(=O)Nc1cc2c3c(c1)CCC(=O)N3CCC2	none
CCN(CC)c1ccc2cc(C=O)c(=O)oc2c1	USP1 inh 16µM, EPAC2 ag 100µM, EPAC1 ag 100µM
C/C(=N/NS(=O)(=O)c1ccc(Cl)cc1)c1cccc(O)c1	none
O=C(NCC(c1ccco1)N1CCOCC1)c1cc(=O)c2cc(Br)ccc2o1 (stereo unspecified)	LDHA inh -31 (no result: EPAC1 antag, USP1 inh, EPAC2 ag, EPAC1 ag, EPAC2 antagonist)
Cc1cccc(C)c1N1C(=O)CC(N2CCN(S(=O)(=O)c3ccccc3F)CC2)C1=O (stereo unspecified)	none
CCOC(=O)c1ccc(NC2=CC(=O)C(=O)c3ccccc32)cc1	USP1 inh 7.9µM
COC(=O)CSc1nc(C)cc(Oc2ccccc2)n1	EPAC1 antag 50.1µM
C=C(C)CSC1=C(C#N)C(c2ccc(C(C)C)cc2)CC(=O)N1 (stereo unspecified)	none (no result: EPAC1 antag, USP1 inh, EPAC2 ag, EPAC1 ag, EPAC2 antagonist)
CCCCCn1nc(C(=O)N2CCC(C)Sc3ccccc32)c2ccccc2c1=O (stereo unspecified)	none (no result: EPAC1 antag, USP1 inh, EPAC2 ag, EPAC1 ag, EPAC2 antagonist)
CSCCC(NS(=O)(=O)c1ccc(C)cc1)C(=O)NC1CCCCC1 (stereo unspecified)	none
Cc1ccc(NC2=CC(=O)C(=O)c3ccccc32)cc1	USP1 inh 25µM
O=C1NC(=S)S/C1=C\c1ccc(SCc2ccccc2)o1	EPAC1 antag 22µM, EPAC2 antagonist inconclusive
CCN(CC)c1ccc2cc(NC(=O)CCC(=O)O)c(=O)oc2c1	USP1 inh 28µM, EPAC1 ag inconclusive
CC1=C(C(=O)OCc2ccc3c(c2)OCO3)C(c2ccccc2OCc2ccccc2)NC(=O)N1 (stereo unspecified)	none
CCCCN(CC)c1ccc(NC(=O)c2ccccc2F)cc1C(=O)O	none (no result: EPAC1 antag, USP1 inh, EPAC2 ag, EPAC1 ag, EPAC2 antagonist)
C/C(=N\NS(=O)(=O)c1ccccc1)c1cc(Cl)cc(Cl)c1O	EPAC1 antag 17.8µM, EPAC2 antagonist inconclusive
NC(=O)c1cc2ccc(O)cc2oc1=NCc1ccccc1	USP1 inh inconclusive, EPAC2 ag 100µM
O=C(NCC(c1ccco1)N1CCCCC1)c1cc(=O)c2ccccc2o1 (stereo unspecified)	none (no result: EPAC1 antag, USP1 inh, EPAC2 ag, EPAC1 ag, EPAC2 antagonist)
COC(=O)COc1ccc2c(=O)c(Oc3ccccc3)c(C(F)(F)F)oc2c1	none (no result: EPAC1 antag, USP1 inh, EPAC2 ag, EPAC1 ag, EPAC2 antagonist)
COc1cc(OC)c(NC2=CC(=O)C(=O)c3ccccc32)cc1Cl	USP1 inh 18µM
Cc1cc(/C=C2\SC(=S)NC2=O)c(C)n1-c1ccc(O)cc1	EPAC1 antag inconclusive, EPAC2 antagonist inconclusive
O=C(NCC(c1cccs1)N1CCCCCC1)c1cc(=O)c2ccc(Br)cc2o1 (stereo unspecified)	LDHA inh -31 (no result: EPAC1 antag, USP1 inh, EPAC2 ag, EPAC1 ag, EPAC2 antagonist)
O=C(NN=C1CCCCCC1)c1cc(-c2cccs2)nc2ccccc12	none (no result: EPAC1 antag, USP1 inh, EPAC2 ag, EPAC1 ag, EPAC2 antagonist)
CC(C)(C)OC(=O)N(CCc1ccccc1)Cc1cccc(OCc2cccc(NC(=O)C3CCCC3)c2)c1	EPAC1 antag inconclusive
CN(C)C(=O)c1ccc(NC(=O)Cc2cccs2)cc1	none (no result: EPAC1 antag, USP1 inh, EPAC2 ag, EPAC1 ag, EPAC2 antagonist)
CCc1ccccc1NC(=O)Cn1c(=O)n(Cc2cccc(Cl)c2)c(=O)c2ccccc21	none (no result: EPAC1 antag, USP1 inh, EPAC2 ag, EPAC1 ag, EPAC2 antagonist)
O=C/C=C/c1cccc([N+](=O)[O-])c1	none (no result: EPAC1 antag, USP1 inh, EPAC2 ag, EPAC1 ag, EPAC2 antagonist)
COc1cc2c(cc1OC)-c1cc3ccc4c(c3c[n+]1CC2)OCO4	USP1 inh 25µM, EPAC2 ag inconclusive, EPAC1 ag inconclusive
CCCCN(CCCC)Cc1ccc(C(=O)NNC(=O)Nc2ccccc2)o1	none
CC(=O)Nc1ccc(CN(C)c2c(C)nc3ccc(C(=O)N(C)Cc4ccco4)cn23)cc1	none (no result: USP1 inh)
CCOc1cc(S(=O)(=O)N(CC)CC)ccc1Cl	EPAC2 antagonist 39.8µM
CCCCCNCc1ccccc1F	none (no result: EPAC1 antag, USP1 inh, EPAC2 ag, EPAC1 ag, EPAC2 antagonist)
Nc1c2c(=O)[nH]c(O)cc2nn1-c1ccccc1	EPAC1 antag 89.1µM, USP1 inh inconclusive
COc1ccc(C(CC(=O)N2CCOCC2)c2c(OC)cc(OC)c3c(-c4ccccc4)cc(=O)oc23)cc1 (stereo unspecified)	EPAC2 antagonist 50µM
COc1ccccc1N(C)S(=O)(=O)c1ccc(C(=O)Nc2c(C)cccc2C)cc1	none (no result: EPAC1 antag, USP1 inh, EPAC2 ag, EPAC1 ag, EPAC2 antagonist)
CC1=C(C(=O)OCc2ccc3c(c2)OCO3)C(c2ccccc2)NC(=O)N1 (stereo unspecified)	EPAC2 ag 100µM
Cc1ccc(Nc2nc(NCCO)nc3c2cnn3C)c(C)c1	none (no result: EPAC1 antag, USP1 inh, EPAC2 ag, EPAC1 ag, EPAC2 antagonist)
O=C1NC(=S)SC1=Cc1ccccc1Cl	EPAC1 antag inconclusive, EPAC2 antagonist 35.5µM
